# Results: the supplement of paper PMC11577813, “Eurasian spruce bark beetle detects lanierone using a highly expressed specialist odorant receptor, present in several functional sensillum types” (BMC Biology, 2024)
# ± gives the standard deviation of the averaged measurements.
# Experiments:
# [1] = system: (+)-isopinocamphone A-neuron OSN class; assay: net action potential response of A-neuron (blank-subtracted) (spikes/s (Hz)); higher = stronger excitation; settings: 10 µg on filter paper; neuron: A neuron (large spike amplitude)
# In short: (§1)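 Single sensillum recordings with tungsten electrodes were taken from one fixed antenna of live lab-reared adult Ips typographus, with each compound (10 μg in paraffin oil on filter paper in a pipette) given as a 0.5 s pulse at 0.3 L/min into a humidified, charcoal-filtered 1.8 L/min airstream. AutoSpike counts of A-neuron or B-neuron spikes in 0.5 s windows had the pre-stimulus count subtracted. Responses were then converted to spikes/s, blank-subtracted and averaged over 1–4 sensilla.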
# [2] = system: (+)-trans-4-thujanol A-neuron OSN class; assay: as above; settings: 10 µg on filter paper; neuron: A neuron (large spike amplitude)
# In short: as §1
# [3] = system: (5S,7S)-trans-conophthorin A-neuron OSN class; assay: as above; settings: 10 µg on filter paper; neuron: A neuron (large spike amplitude)
# In short: as §1
# [4] = system: myrcene A-neuron OSN class; assay: as above; settings: 10 µg on filter paper; neuron: A neuron (large spike amplitude)
# In short: as §1
# [5] = system: p-cymene A-neuron OSN class; assay: as above; settings: 10 µg on filter paper; neuron: A neuron (large spike amplitude)
# In short: as §1
# [6] = system: lanierone-responsive B-neuron OSN class (ItypOR36); assay: net action potential response of lanierone B-neuron (blank-subtracted) (spikes/s (Hz)); higher = stronger excitation; settings: 10 µg on filter paper, neuron: B neuron (small spike amplitude)
# In short: as §1
# [7] = system: ipsdienol A-neuron OSN class; assay: net action potential response of A-neuron (blank-subtracted) (spikes/s (Hz)); higher = stronger excitation; settings: 10 µg on filter paper; neuron: A neuron (large spike amplitude)
# In short: as §1
# [8] = co-localized A-neuron class: (4S)-cis-verbenol
# [9] = co-localized A-neuron class: (5S,7S)-trans-conophthorin
# [10] = co-localized A-neuron class: (+)-isopinocamphone
# [11] = co-localized A-neuron class: (+)-trans-4-thujanol
# [12] = co-localized A-neuron class: ipsdienol
# [13] = co-localized A-neuron class: myrcene
# [14] = co-localized A-neuron class: p-cymene
Structure (SMILES),net action potential response [1],net action potential response [2],net action potential response [3],net action potential response [4],net action potential response [5],"net action potential response [6, 8]","net action potential response [6, 9]","net action potential response [6, 10]","net action potential response [6, 11]","net action potential response [6, 12]","net action potential response [6, 13]","net action potential response [6, 14]",net action potential response [7]
C=C1CCC2(C(C)C)CC12 (racemic) [(±)-Sabinene],0.667 ± 3.1,6.5 ± 5.5,0.667 ± 3.1,34,1.33 ± 6.4,0.667 ± 6.4,-1.33 ± 1.1,-1.33 ± 2.3,0.5 ± 1.9,1.33 ± 9.2,-4,-4 ± 5.3,–
"COc1ccc(C)cc1OC [3,4-Dimethoxytoluene]",0.667 ± 3.1,1.5 ± 3.8,2.67 ± 6.4,4,1.33 ± 1.1,5.33 ± 11,0 ± 7.2,1.33 ± 2.3,-1.5 ± 3.4,2 ± 6,2,-2 ± 6.9,–
Cc1ccc(C(C)C)cc1 [p-Cymene],-0.667 ± 2.3,0.5 ± 5.3,3.5 ± 3.4,0,146 ± 65,-3.33 ± 3.1,0.5 ± 2.5,-2 ± 3.5,-1.5 ± 4.4,-1.33 ± 5,4,-3.33 ± 5.8,–
CC1=C[C@@H](O)[C@H]2C[C@@H]1C2(C)C [(-)-trans-Verbenol],0.667 ± 10,5.5 ± 5.7,13 ± 20,6,2 ± 2,-1.33 ± 9,-3.5 ± 6,1.33 ± 2.3,-2 ± 2.8,2 ± 4,-4,-2 ± 9.2,–
C=CC(O)CCCCC (racemic) [(±)-1-Octen-3-ol],-4.67 ± 1.1,33 ± 24,1.5 ± 2.5,2,1.33 ± 1.1,-6.67 ± 5,-0.5 ± 2.5,-2 ± 4,0 ± 1.6,-3.33 ± 1.1,4,0.667 ± 3.1,–
C[C@H]1C(=O)C[C@H]2C[C@@H]1C2(C)C [(-)-Pinocamphone],119 ± 57,-0.5 ± 1.9,2 ± 2,0,3.33 ± 3.1,-2 ± 2,-4 ± 8.7,-1.33 ± 1.1,1 ± 3.8,0 ± 6,4,-2 ± 3.5,-2.67 ± 1.1
